# Jurkat NFkB inh: inhibitors of induced NF-kB luciferase reporter, primary screen, TCR NF-kB activation inhibitor project, cell-based, luminescence, uHTS. inhibition, % at 4 µM. actives 0.53% (n = 330,000). AID 435003, 2010. Jurkat, PMA/ionomycin-induced NF-kB luciferase reporter; in the data active means inhibition above about 50%
# 697 NFkB inh: inhibitors of PMA/ionomycin-induced NF-kB reporter, 697 cells, primary screen, B-cell NF-kB inhibitor project, cell-based, luminescence, uHTS; 697 B-cell NF-kB luciferase reporter, 16 h; inhibition, % at 4 µM; actives 0.33% (n = 330,000); AID 435022, 2010; in the data active means inhibition above about 35%
# Gli-Sufu antag: Gli-Sufu pathway antagonists, primary screen, luciferase luminescence, Sufu-KO-LIGHT cells, uHTS; AID 588413, 2011; actives 0.74% (n = 340,000); inhibition, % at 5 µM; Sufu-KO-LIGHT fibroblasts, Gli luciferase reporter luminescence;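 active means inhibition above about 55%, limit read from the data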;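 further: 0% = DMSO-treated cells and 100% = wells with medium but no cells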
# aSyn UTR inh: MLPCN primary screen, SNCA 5' untranslated region; alpha-synuclein 5'UTR reporter, inhibitor activity; inhibition, % (tested at 7.5 µM); actives 0.82% (n = 300,000); in the data active means inhibition above about 60%; inconclusive means no clear call, values can overlap the other calls;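 further: H4 neuroglioblastoma cells stably carrying SNCA 5'UTR luciferase fusion; 0% = DMSO wells and 100% = positive control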
# KLF5 inh: KLF5 expression inhibitors, primary screen, DLD-1 cells, luminescence; DLD-1 KLF5 promoter-luciferase reporter; inhibition, % at 5 µM; actives 0.23% (n = 290,000);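 active means inhibition above a per-plate limit of that plate's mean compound inhibition plus 3 SD, cut at about 60% in these data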;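 further: 0% = DMSO wells and 100% = LY294002 at 200 µM; higher means less KLF5 promoter-driven luciferase light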
# Mdm2-MdmX inh: inhibitors of human Mdm2-MdmX association, primary screen, cell-based, luminescence, split luciferase, SaOS-2, uHTS; SaOS-2 split-luciferase Mdm2/MdmX complementation; Protein Mdm4 (Homo sapiens) + E3 ubiquitin-protein ligase Mdm2 (Homo sapiens), …; inhibition, % at 8 µM; actives 3% (n = 330,000);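 active means inhibition of at least 50% at 8 µM in the primary screen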
# Target sequence (O15151 whole entry, looked up): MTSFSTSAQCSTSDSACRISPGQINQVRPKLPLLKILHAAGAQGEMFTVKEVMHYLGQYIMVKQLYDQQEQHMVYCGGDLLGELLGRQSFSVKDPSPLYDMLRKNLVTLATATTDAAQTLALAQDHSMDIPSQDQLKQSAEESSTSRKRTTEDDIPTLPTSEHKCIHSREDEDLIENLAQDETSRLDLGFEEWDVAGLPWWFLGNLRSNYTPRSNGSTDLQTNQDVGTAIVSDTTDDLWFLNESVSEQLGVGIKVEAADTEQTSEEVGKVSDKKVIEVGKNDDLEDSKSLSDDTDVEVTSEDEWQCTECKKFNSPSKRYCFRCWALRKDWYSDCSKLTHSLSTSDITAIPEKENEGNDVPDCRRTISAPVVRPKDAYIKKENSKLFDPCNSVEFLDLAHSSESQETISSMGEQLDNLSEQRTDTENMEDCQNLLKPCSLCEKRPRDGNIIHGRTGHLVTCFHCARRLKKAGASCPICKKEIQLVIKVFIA
# Target sequence (Q00987 whole entry, looked up): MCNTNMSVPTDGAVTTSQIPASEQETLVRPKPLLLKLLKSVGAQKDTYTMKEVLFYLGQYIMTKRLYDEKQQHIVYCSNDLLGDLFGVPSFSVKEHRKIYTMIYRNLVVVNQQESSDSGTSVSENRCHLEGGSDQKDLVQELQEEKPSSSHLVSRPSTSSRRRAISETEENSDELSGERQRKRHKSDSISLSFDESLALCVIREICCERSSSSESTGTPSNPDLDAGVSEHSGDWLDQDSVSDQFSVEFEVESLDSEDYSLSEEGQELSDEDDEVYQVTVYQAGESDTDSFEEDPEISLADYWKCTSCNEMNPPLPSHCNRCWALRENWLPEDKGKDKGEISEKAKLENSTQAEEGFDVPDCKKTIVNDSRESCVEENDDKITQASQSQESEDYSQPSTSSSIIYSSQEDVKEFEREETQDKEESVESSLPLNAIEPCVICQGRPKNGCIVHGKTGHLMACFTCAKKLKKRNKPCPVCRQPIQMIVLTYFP
# Jurkat NFkB conf: PMA/ionomycin-induced NF-kB reporter inhibitors, Jurkat retest, confirmation, T-cell NF-kB inhibitor project, cell-based, luminescence, single concentration; inhibition, % at 4 µM; shares compounds with Jurkat NFkB inh; actives 27% (n = 2,700); Jurkat NF-kB luciferase, 16 h;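 active means inhibition reaching about 45% at 4 µM in either replicate, limit read from the data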;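 further: plate controls were PMA/ionomycin stimulated DMSO wells for no effect and unstimulated DMSO wells for full effect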
# 697 NFkB conf: PMA/ionomycin-induced NF-kB reporter inhibitors, 697 retest, confirmation, B-cell NF-kB inhibitor project, cell-based, luminescence, single concentration | shares compounds with 697 NFkB inh | 697 B-cell NF-kB luciferase, 16 h | inhibition, % at 4 µM | actives 35% (n = 2,000) | AID 449746, 2010; in the data active means inhibition mostly above about 28%, no sharp cut-off; inactive means mostly below about 22%
# Mdm2-MdmX conf: Mdm2-MdmX complex disruptors, retested hits, confirmation, luminescence, single concentration. Mdm2-MdmX binding, luminescent assay. shares compounds with Mdm2-MdmX inh. actives 55% (n = 10,000). inhibition, % at 8 µM; in the data active means inhibition above about 40%
# Full FLuc ctr: full-length luciferase signal inhibition, confirmation, counter-screen for Mdm2/MdmX interaction inhibitor project, cell-based, single concentration, SaOS-2; SaOS-2 full-length luciferase counterscreen, luminescence; actives 77% (n = 6,200); AID 504607, 2011; inhibition, % at 8 µM; shares compounds with Mdm2-MdmX inh;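 active means mean inhibition at 8 µM reaching about 37%, which flags the compound as non-specific, limit read from the data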;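 further: p53-null SaOS-2 cells with luciferase driven by a doxycycline-inducible promoter; compound on cells about two nights before reading with doxycycline added after day one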
# The depositor's hits bear a star; ? = inconclusive; nt = not tested or not shown. Shown are actives, neighbours in structure and some others; about 4.1% of the full set was active somewhere.
SMILES,Jurkat NFkB inh,697 NFkB inh,Gli-Sufu antag,aSyn UTR inh,KLF5 inh,Mdm2-MdmX inh,Jurkat NFkB conf,Mdm2-MdmX conf,Full FLuc ctr,others
COc1cc(OC)c(C2=NOC(C(=O)NCc3cccs3)C2)cc1Cl (stereo not given),54*,-16,11,-6,21,54*,22,51*,59*,
CC1=C(C(=O)OCc2ccc3c(c2)OCO3)C(c2ccc(F)cc2)NC(=O)N1 (stereo not given),59*,-37,-12,19,41,91*,34,92*,49*,
Cc1ccc(S(=O)(=O)CCc2nnc(N)s2)cc1C,-5,7,-1,2,-12,29,nt,nt,nt,
Cc1cc(NCCCn2ccnc2)n2ncc(-c3ccc(Cl)cc3)c2n1,-215,-168,-17,?,-117,60*,-101,86*,52*,
COc1ccccc1C(=O)Nc1nnc(-c2ccco2)s1,-122,-172,-67,-168,-250,-94,nt,nt,nt,
Cc1ccc(S(=O)(=O)NCCC(=O)N2CCC(Cc3ccccc3)CC2)cc1,6,-26,5,19,nt,2,nt,nt,nt,
CN(C)S(=O)(=O)c1cccc(COc2ncnc3c(Cl)cc(Cl)cc23)c1,4,-8,-3,13,-22,4,nt,nt,nt,
CC[n+]1ccccc1/C=C1\Sc2ccc(C)cc2N1C,69*,-3,nt,33,-3,66*,13,65*,42*,
CCc1ccc(CCC(=O)Nc2sc3c(c2C#N)CCCC3)o1,56*,1,-2,15,16,50*,25,68*,83*,
CCCCc1ccc(N/C(N)=N/c2nc(C)cc(C)n2)cc1,75*,-40,50,41,-3,66*,30,33,nt,
O=S1(=O)Nc2c(ccc3cccnc23)-c2ccccc21,69*,-82,82*,6,55,100*,54*,97*,54*,
COc1ccc(C(=O)NC2CCCc3ccccc32)cc1[N+](=O)[O-] (stereo not given),54*,-27,1,22,19,67*,23,58*,53*,
COc1ccc(-n2nc(C(=O)NCC(=O)Nc3cc(OC)c(OC)c(OC)c3)c3ccccc3c2=O)cc1OC,57*,31,2,12,25,70*,-8,67*,68*,
O=C(O)c1ccc(-c2nc(-c3ccccc3)c(-c3ccccc3)[nH]2)cc1,-3,1,0,2,-2,12,nt,nt,nt,
CC(=O)Nc1ccccc1NC(=O)c1cc(C)ccc1C,3,1,-4,0,2,4,nt,nt,nt,
CN(CC(=O)NCc1ccco1)CC(=O)Nc1cc(S(C)(=O)=O)ccc1Cl,-13,17,-6,nt,nt,4,nt,nt,nt,
C#CC(=O)N(c1ccc(OC)cc1OC)C(C(=O)NC1CCCC1)c1cccs1 (stereo not given),90*,97*,57*,92*,7,89*,67*,100*,51*,697 NFkB conf=104*
COc1cc(OC)cc(C(=O)Nc2ccc(N3CCN(C(=O)c4cccs4)CC3)cc2)c1,64*,-63,6,-180,20,63*,20,70*,69*,
Cc1ccccc1NC1=C/C(=N\S(=O)(=O)c2cccs2)c2ccccc2C1=O,51*,-171,42,114*,-20,73*,84*,100*,51*,
COc1cccc2sc(Nc3nc(-c4ccncc4)cs3)nc12,60*,-28,-5,105*,54,61*,35,46*,51*,
O=C(CNC(=O)OCc1ccccc1)NCC(=O)Oc1ccc([N+](=O)[O-])cc1,nt,nt,-5,nt,nt,nt,nt,nt,nt,
CCc1sc(C(=O)N2CCc3ccccc32)cc1C,-192,-167,-112,-51,-148,-309,-102,nt,nt,
COc1ccc(CNS(=O)(=O)c2cc3c4c(c2)C(C)C(=O)N4CCC3)cc1 (stereo not given),5,-12,20,-5,0,20,nt,nt,nt,
CCOc1ccc(NS(=O)(=O)c2cc(NC(=O)c3ccc(C)cc3)ccc2Cl)cc1,53*,-148,-9,10,48,57*,34,67*,64*,
CCOc1ccccc1N1CCN(C(=O)c2cc(-c3cccnc3)nc3c(Cl)cccc23)CC1,68*,-31,2,16,-8,88*,13,83*,52*,
SMILES,Jurkat NFkB inh,697 NFkB inh,Gli-Sufu antag,aSyn UTR inh,KLF5 inh,Mdm2-MdmX inh,Jurkat NFkB conf,Mdm2-MdmX conf,Full FLuc ctr,others
COC(=O)Cc1ccc(NC(=S)N2CCN(c3ccc(F)cc3)CC2)cc1,nt,nt,19,8,14,nt,nt,nt,nt,
Cc1cccc(/C(N)=N/OC(=O)c2ccc3c(c2)OCO3)c1,-134,-295,-88,-116,-140,-11,nt,nt,nt,697 NFkB conf=-238
CC(C)(C)c1nnc(NC(=O)c2ccc3c(c2)OCO3)s1,-120,-143,-26,-191,-183,-61,nt,nt,nt,
O=C(NCc1nc2ccccc2[nH]1)C1=C[C@H](c2ccccc2)C[C@H](OCc2ccc(CO)cc2)O1,3,-6,13,19,-18,5,nt,nt,nt,
CC[C@@]1(c2ccccc2)C(=O)N(C(=O)OC)N1C(=O)OC,-2,10,-7,-28,-11,19,nt,nt,nt,
COC(=O)c1cc(OC)nc2ccc(Br)cc12,2,26,nt,19,-24,18,nt,nt,nt,

# Screening data (PubChem BioAssay)
